Unmarked numbers belong to inactive results. Results filed as inconclusive are left out. Entries that show only a call come without a potency. The source made the active and inactive calls. Unless noted, calls follow the shape of the full dose curve.
Key:
[1] = Nuclear factor erythroid 2-related factor 2/antioxidant responsive element (Nrf2/ARE) small molecule agonists: qHTS cell viability counter screen in human keratinocytes (AID 1919968; active = well fitted curve in the direction sought with a large enough effect in the repeat runs; an effect the other way counts as inactive or inconclusive; also: nearly all actives have a fitted effect of over 55% in size; also: potency is read from the fitted curve at half-maximal effect)
Method in brief: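 KeratinoSens cells (HaCaT keratinocytes stably carrying an ARE-luciferase reporter) were seeded at 1,500 cells/well and rested 5 h at 37 C/5% CO2. They were then exposed to compounds in DMSO for 23 h. Viability was read by CellTiter-Fluor fluorescence after 1 h.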

[2] = target: Gonadotropin-releasing hormone receptor (Homo sapiens) (UniProt P30968); test: Human gonadotropin-releasing hormone receptor (GnRHR) small molecule agonists, calcium flux assay in GnRHR-HEK293 cells (AID 1920063); also: nearly all actives have a fitted effect of over 35% in size
Sequence of Gonadotropin-releasing hormone receptor (Homo sapiens) (P30968 whole entry, looked up): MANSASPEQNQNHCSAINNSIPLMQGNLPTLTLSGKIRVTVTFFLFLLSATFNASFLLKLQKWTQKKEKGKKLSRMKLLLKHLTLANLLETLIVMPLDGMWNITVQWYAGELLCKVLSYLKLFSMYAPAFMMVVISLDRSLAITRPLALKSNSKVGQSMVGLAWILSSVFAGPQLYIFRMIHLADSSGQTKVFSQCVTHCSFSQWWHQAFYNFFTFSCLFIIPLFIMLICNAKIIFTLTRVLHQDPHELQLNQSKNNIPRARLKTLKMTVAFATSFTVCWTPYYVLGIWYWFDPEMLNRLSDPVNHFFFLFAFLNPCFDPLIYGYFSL
Method in brief: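 HEK293 cells stably expressing human GnRHR were plated 18 h at 37 °C, loaded with calcium dye 1 h at 37 °C, then given compound in agonist mode; fluorescence (Ex/Em 480/540) read kinetically for 3 min at 1 s intervals.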

[3] = target: KiSS-1 receptor (Homo sapiens) (UniProt Q969F8); test: Human kisspeptin (KISS1R) small molecule agonists, calcium flux assay in KISS1R-HEK293 cells (AID 1920064; active = well fitted curve in the direction sought with a large enough effect in the repeat runs; an effect the other way counts as inactive or inconclusive)
Sequence of KiSS-1 receptor (Homo sapiens) (Q969F8 whole entry, looked up): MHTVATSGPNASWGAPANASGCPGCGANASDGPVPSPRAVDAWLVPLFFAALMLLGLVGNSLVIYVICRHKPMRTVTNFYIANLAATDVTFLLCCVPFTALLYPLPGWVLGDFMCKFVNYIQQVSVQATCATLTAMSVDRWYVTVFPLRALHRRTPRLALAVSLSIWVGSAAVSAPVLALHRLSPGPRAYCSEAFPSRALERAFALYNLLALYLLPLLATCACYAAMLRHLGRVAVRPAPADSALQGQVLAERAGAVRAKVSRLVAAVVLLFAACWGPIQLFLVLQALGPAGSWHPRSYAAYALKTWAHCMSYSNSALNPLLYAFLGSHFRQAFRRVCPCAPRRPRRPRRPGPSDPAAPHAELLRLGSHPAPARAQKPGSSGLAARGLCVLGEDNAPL
Method in brief: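 HEK293 cells stably expressing human KISS1R were plated 18 h at 37 °C, loaded with calcium dye for 1 h at 37 °C, then given compound by pin tool. Fluorescence (Ex/Em 480/540) was read kinetically for 3 min.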

[4] = G protein-coupled receptor (GPCR) small molecule agonists, calcium flux assay: HEK293 wild type cell line counter screen (AID 1920065)
Method in brief: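 Cells were plated and cultured 18 h at 37 C/5% CO2, then loaded with calcium dye for 1 h at 37 C. Compounds in DMSO were pin-transferred in agonist mode, and fluorescence (Ex/Em 480/540) was read kinetically for 3 min at 1 s intervals.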

[5] = p53 small molecule agonists, cell-based qHTS assay with human liver microsomes (AID 1963577); also: potency is read from the fitted curve at half-maximal effect
Method in brief: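 p53RE-bla cells, 4,000/well, compound added after 5 h, with human liver microsomes 0.5 mg/mL and NADPH 0.5 mg/mL final; 16 h at 37 C, then LiveBLAzer 2 h RT, fluorescence.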

[6] = p53 small molecule agonists, cell-based qHTS assay with human liver microsomes: qHTS cell viability counter screen (AID 1963579); also: nearly all actives have a fitted effect of over 45% in size
Method in brief: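 p53RE-bla cells, 4,000/well, dosed 5 hours after plating, with human liver microsomes (0.5 mg/mL final) plus NADPH (0.5 mg/mL final), 16 hours at 37 C. Viability read as CellTiter-Glo luminescence after 30 min at room temperature.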

[7] = p53 small molecule agonists, cell-based qHTS assay with rat liver microsomes: qHTS cell viability counter screen (AID 1963580); also: nearly all actives have a fitted effect of over 45% in size
Method in brief: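 Intracellular ATP, by CellTiter-Glo luminescence, defines viability. HCT-116 p53RE-bla cells, 4,000 per well, were compound-treated in the presence of rat liver microsomes and NADPH for 16 h at 37 C.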

[8] = p53 small molecule agonists, cell-based qHTS assay: qHTS cell viability counter screen (AID 1963581); also: nearly all actives have a fitted effect of over 45% in size
Method in brief: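 p53RE-bla HCT-116 cells were exposed to compounds for 16 h at 37 C; after the beta-lactamase FRET read in the same wells, CellTiter-Glo was added and luminescence (intracellular ATP) read after 30 min at room temperature.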

[9] = target: 5-hydroxytryptamine receptor 2A (Homo sapiens) (UniProt P28223); test: 5-hydroxytryptamine receptor 2A (HTR2A) small molecule antagonists, cell-based qHTS assay (AID 1963586); also: nearly all actives have a fitted effect of over 45% in size
Sequence of 5-hydroxytryptamine receptor 2A (Homo sapiens) (P28223 whole entry, looked up): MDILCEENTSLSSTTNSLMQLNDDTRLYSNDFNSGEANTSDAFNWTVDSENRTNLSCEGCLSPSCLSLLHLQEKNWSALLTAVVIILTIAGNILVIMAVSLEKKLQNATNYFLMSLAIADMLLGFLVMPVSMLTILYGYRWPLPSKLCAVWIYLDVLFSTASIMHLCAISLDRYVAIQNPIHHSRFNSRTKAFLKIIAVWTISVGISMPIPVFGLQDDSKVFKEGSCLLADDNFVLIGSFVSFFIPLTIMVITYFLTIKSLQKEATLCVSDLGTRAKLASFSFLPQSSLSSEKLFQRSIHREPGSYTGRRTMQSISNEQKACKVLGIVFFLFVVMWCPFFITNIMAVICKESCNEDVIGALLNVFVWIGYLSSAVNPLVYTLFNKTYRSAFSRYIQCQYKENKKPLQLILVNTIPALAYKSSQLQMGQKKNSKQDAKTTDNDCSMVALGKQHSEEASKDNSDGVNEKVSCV
Method in brief: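 Antagonist-mode intracellular calcium assay: DOI (4 nM) added after 5 min compound pre-incubation at room temperature to dye-loaded HTR2A-CHO cells. Fluorescence followed for 3 min, sampled every second.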

[10] = target: 5-hydroxytryptamine receptor 2A (Homo sapiens) (UniProt P28223); test: 5-hydroxytryptamine receptor 2A (HTR2A) small molecule agonists, cell-based qHTS assay (AID 1963587); also: nearly all actives have a fitted effect of over 30% in size
Method in brief: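 Kinetic calcium-flux fluorescence (2 min, 1 sec intervals) after compound addition in agonist mode. HTR2A-CHO cells were cultured 18 h, then dye-loaded 1 h at 37 C.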

[11] = target: Muscarinic acetylcholine receptor M1 (Homo sapiens) (UniProt P11229); test: Cholinergic receptor muscarinic 1 (CHRM1) small molecule antagonists, cell-based qHTS assay (AID 1963588); also: nearly all actives have a fitted effect of over 40% in size; also: potency is read from the fitted curve at half-maximal effect
Sequence of Muscarinic acetylcholine receptor M1 (Homo sapiens) (P11229 whole entry, looked up): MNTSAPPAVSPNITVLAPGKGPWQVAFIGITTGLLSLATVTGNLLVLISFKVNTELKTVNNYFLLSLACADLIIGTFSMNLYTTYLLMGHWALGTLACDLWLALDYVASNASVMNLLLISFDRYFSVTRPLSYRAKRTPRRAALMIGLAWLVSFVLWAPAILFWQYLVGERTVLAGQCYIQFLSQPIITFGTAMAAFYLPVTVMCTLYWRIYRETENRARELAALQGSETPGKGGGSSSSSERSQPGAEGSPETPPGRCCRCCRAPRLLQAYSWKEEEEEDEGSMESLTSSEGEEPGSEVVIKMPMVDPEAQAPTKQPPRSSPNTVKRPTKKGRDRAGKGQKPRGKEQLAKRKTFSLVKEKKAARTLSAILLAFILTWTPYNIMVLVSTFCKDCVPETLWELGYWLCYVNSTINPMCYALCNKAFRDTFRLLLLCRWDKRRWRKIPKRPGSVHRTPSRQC
Method in brief: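 CHRM1-CHO calcium-flux assay, antagonist mode. Cells were seeded 18 h, dye-loaded 1 h at 37 C and given compound for 5 min at RT, then acetylcholine was added at 50nM. FDSS fluorescence was read 3 min; 15 concentrations, three runs.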

[12] = target: Muscarinic acetylcholine receptor M1 (Homo sapiens) (UniProt P11229); test: Cholinergic receptor muscarinic 1 (CHRM1) small molecule agonists, cell-based qHTS assay (AID 1963589); also: nearly all actives have a fitted effect of over 35% in size
Method in brief: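 CHO cells stably expressing human CHRM1, seeded 18 h at 37 C/5% CO2, dye-loaded 1 h at 37 C, then given compound in agonist mode; intracellular calcium fluorescence read kinetically at 1 s intervals. Fifteen concentrations, three independent runs.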

[13] = cAMP Responsive Elements (CRE) small molecule agonists, cell-based qHTS assay (AID 1963590)
Method in brief: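 CRE-bla HEK 293T cells in DMEM with 10% dialyzed FBS, NEAA, pyruvate and 25 mM HEPES were plated 18 h at 37 C/5% CO2, then exposed to compounds in DMSO for 3 h before LiveBLAzer B/G FRET substrate addition.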

[14] = cAMP Responsive Elements (CRE) small molecule antagonists, cell-based qHTS assay (AID 1963591; active = well fitted inhibition curve with a large enough effect in the signal ratio in the repeat runs, not every such curve was filed as active; the % refers to the signal ratio)
Method in brief: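 CRE-bla HEK293T cells were plated 18 h at 37 °C/5% CO2, pinned with compound in DMSO, then stimulated with NKH477 at 0.25 uM final for 3 h. LiveBLAzer B/G FRET substrate was added and plates incubated 2 h at room temperature.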

[15] = target: Beta-2 adrenergic receptor (Homo sapiens) (UniProt P07550); test: Adrenergic beta2 receptor (ADRB2) small molecule antagonists, cell-based qHTS assay (AID 1963592); also: series mostly up to about 92 µM; nearly all actives have a fitted effect of over 50% in size
Sequence of Beta-2 adrenergic receptor (Homo sapiens) (P07550 whole entry, looked up): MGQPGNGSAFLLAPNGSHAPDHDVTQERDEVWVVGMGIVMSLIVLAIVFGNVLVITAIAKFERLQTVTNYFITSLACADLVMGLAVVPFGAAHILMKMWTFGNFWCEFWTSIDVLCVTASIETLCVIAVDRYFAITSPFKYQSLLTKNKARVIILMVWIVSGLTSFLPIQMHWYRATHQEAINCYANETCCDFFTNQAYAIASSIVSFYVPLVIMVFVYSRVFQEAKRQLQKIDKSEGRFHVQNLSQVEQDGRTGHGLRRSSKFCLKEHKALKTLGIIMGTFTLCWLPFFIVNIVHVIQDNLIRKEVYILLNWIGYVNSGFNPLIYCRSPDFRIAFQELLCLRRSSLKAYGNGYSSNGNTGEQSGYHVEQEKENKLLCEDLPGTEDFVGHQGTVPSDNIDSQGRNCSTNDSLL
Method in brief: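 Cells (CHO, stable ADRB2 overexpression) incubated 18-20hr at 37C; compounds added from DMSO; agonist mix (1nM isoproterenol, 100uM IBMX, 25uM Ro-20-1724) added; 0.5hr RT; d2-cAMP and anti-cAMP-cryptate added; 1hr RT; 665/615 nm read.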

[16] = target: D(2) dopamine receptor (Homo sapiens) (UniProt P14416); test: Dopamine D2 receptor (DRD2) small molecule agonists, cell-based qHTS assay (AID 1963594); also: nearly all actives have a fitted effect of over 35% in size
Sequence of D(2) dopamine receptor (Homo sapiens) (P14416 whole entry, looked up): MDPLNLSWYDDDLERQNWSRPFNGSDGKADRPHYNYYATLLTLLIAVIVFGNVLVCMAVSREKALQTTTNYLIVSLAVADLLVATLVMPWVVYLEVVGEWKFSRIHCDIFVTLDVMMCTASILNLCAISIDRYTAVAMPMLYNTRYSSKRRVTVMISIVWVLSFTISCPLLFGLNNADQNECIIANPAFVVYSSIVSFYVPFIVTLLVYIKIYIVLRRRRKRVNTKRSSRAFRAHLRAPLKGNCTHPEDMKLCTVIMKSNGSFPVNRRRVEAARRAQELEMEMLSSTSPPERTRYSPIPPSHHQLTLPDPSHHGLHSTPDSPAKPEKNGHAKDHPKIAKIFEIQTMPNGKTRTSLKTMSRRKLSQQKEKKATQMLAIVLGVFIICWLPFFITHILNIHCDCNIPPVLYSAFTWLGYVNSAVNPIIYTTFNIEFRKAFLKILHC
Method in brief: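 cAMP accumulation in DRD2-HEK293 cells measured by HTRF after 1 h detection; compounds added 10 min before NKH477 (200nM […]) forskolin-analogue stimulation, 30 min at room temperature, with Ro20-1724 present at 0.1 mM final.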

[17] = target: D(2) dopamine receptor (Homo sapiens) (UniProt P14416); test: Dopamine D2 receptor (DRD2) small molecule antagonists, cell-based qHTS assay (AID 1963595; active = well fitted inhibition curve with a large enough effect in the signal ratio in the repeat runs, with a control signal flat; the % refers to the signal ratio)
Method in brief: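 HTRF cAMP read-out at 665 and 620 nm emission (340 nm excitation). Antagonist mode: compounds were tested against 12 nM quinpirole in DRD2-HEK293 cells, with 200 nM NKH477 raising cAMP and 0.1 mM Ro20-1724 blocking its breakdown.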

[18] = p53 small molecule agonists, cell-based qHTS assay with rat liver microsomes (AID 1963578)
Method in brief: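 p53RE-bla cells, 4,000/well, pre-incubated 5 h, then given compounds plus rat liver microsomes (0.5 mg/mL final) and NADPH (0.5 mg/mL final). Incubation 16 h at 37 C; beta-lactamase reporter read by LiveBLAzer fluorescence after 2 h at room temperature.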

[19] = p53 small molecule agonists, cell-based qHTS assay (AID 1963582; active = well fitted activation curve with a large enough effect in the signal ratio in the repeat runs, not every such curve was filed as active; the % refers to the signal ratio)
Method in brief: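 p53RE-bla beta-lactamase reporter cells rested 5 h at 37 C/5% CO2, then received compounds in DMSO by pin transfer and were incubated 16 h at 37 C. LiveBLAzer B/G FRET substrate was loaded for 2 h at room temperature before fluorescence reading.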

[20] = target: Beta-2 adrenergic receptor (Homo sapiens) (UniProt P07550); test: Adrenergic beta2 receptor (ADRB2) small molecule agonists, cell-based qHTS assay (AID 1963593);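 also: CHO cells stably overexpressing human ADRB2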
Method in brief: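 CHO cells stably over-expressing ADRB2 were plated overnight at 37C, then dosed with compounds plus a stimulation mix containing 100uM IBMX and 25uM Ro-20-1724 for 0.5hr at room temperature. cAMP was measured by HTRF competition, 1hr.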

SMILES	Potency [1]	Potency [2]	Potency [3]	Potency [4]	Potency [5]	Potency [6]	Potency [7]	Potency [8]	Potency [9]	Potency [10]	Potency [11]	Potency [12]	Potency [13]	Potency [14]	Potency [15]	Potency [16]	Potency [17]	Potency [18]	Potency [19]	Potency [20]
COC(=O)c1cc(Oc2ccc(Cl)cc2Cl)ccc1[N+](=O)[O-]	inactive	inactive	inactive	inactive	inactive	inactive	inactive	inactive	inactive	inactive	0.0375 µM (active)	inactive	inactive	inactive	inactive	inactive	inactive			
O=C(Nc1ccccc1)Nc1cnns1	inactive	inactive	inactive	inactive	inactive			inactive	inactive	inactive	inactive	inactive		inactive	inactive		inactive	inactive	inactive	inactive
N=C(N)[Se]	inactive	inactive	inactive	inactive	inactive	inactive	inactive	inactive	inactive		inactive	inactive	inactive	inactive		inactive	inactive			inactive
Clc1ccc(CSC(Cn2ccnc2)c2ccc(Cl)cc2Cl)cc1 (centres undefined)	29.8 µM (active)	inactive	inactive	inactive	inactive										inactive	inactive	inactive	inactive		inactive
N#CC(O)c1ccccc1 (centres undefined)	inactive	inactive	inactive	inactive		inactive	inactive	inactive	inactive	inactive	inactive	inactive	inactive	inactive	inactive	inactive	inactive			
COc1ccc(/C(=C/C(=O)N2CCOCC2)c2ccc(Cl)cc2)cc1OC	inactive	inactive	inactive	inactive		inactive	inactive	inactive		inactive	inactive	inactive				inactive	inactive	inactive	inactive	inactive
CCOP(=S)(OCC)SCS(=O)(=O)C(C)(C)C	inactive	inactive	inactive	inactive	1.82 µM (active)	inactive		inactive	inactive	inactive	inactive	inactive	inactive	inactive	inactive	inactive	inactive		inactive	
CCOP(=S)(OCC)SCCl	inactive	inactive	inactive	inactive		inactive	inactive	inactive	inactive	inactive	inactive	inactive	inactive	inactive	inactive	inactive	inactive		inactive	inactive
Cc1cc(C)c(C2=C(OC(=O)CC(C)(C)C)C3(CCCC3)OC2=O)c(C)c1	inactive	inactive	inactive	inactive		inactive	inactive	inactive	inactive	inactive	inactive	inactive	inactive	inactive	inactive	inactive	inactive			inactive
O=C(Nc1ccccc1)N(Cc1ccc(Cl)cc1)C1CCCC1	inactive	inactive	inactive	inactive	inactive	inactive	inactive	inactive	inactive	inactive	37.5 µM (active)	inactive			inactive	inactive	inactive			inactive
CCSC(C)CC1CC(=O)C(/C(CC)=N/OC/C=C/Cl)=C(O)C1 (centres undefined)	inactive	inactive	inactive	inactive		inactive				inactive	inactive	inactive	inactive	inactive		inactive	inactive	inactive		inactive
N#CN=C1SCCN1Cc1ccc(Cl)nc1	inactive	inactive	inactive	inactive	inactive	inactive			inactive	inactive	inactive	inactive	inactive	inactive	inactive	inactive	inactive		inactive	inactive
CO/C=C(/C(=O)OC)c1ccccc1Oc1cc(Oc2ccccc2C#N)ncn1	6.11 µM (active)	inactive	inactive	inactive	inactive					inactive	inactive	inactive								
O=c1[nH]c2ccccc2n1CCCN1CCC(n2c(=O)[nH]c3cc(Cl)ccc32)CC1	inactive	inactive	inactive	inactive		inactive		inactive										inactive		
O=C(O)c1ccccc1C(=O)Nc1cccc2ccccc12	inactive	inactive	inactive	inactive		inactive	inactive	inactive	inactive	inactive	inactive	inactive		inactive	inactive	inactive	inactive	inactive	inactive	
CCOc1nc(C(Cl)(Cl)Cl)ns1	inactive	inactive	inactive	inactive	inactive	inactive	inactive	inactive	inactive	inactive	inactive	inactive	inactive	inactive					inactive	
CCN(CC)c1nc(C)cc(OP(=S)(OC)OC)n1	inactive	inactive	inactive	inactive	inactive	inactive	inactive	inactive	inactive	inactive	inactive	inactive	inactive	inactive	inactive	inactive	inactive		inactive	
